According to PubChem BioAssay (NCI):
Compounds without any hit were thinned out: in the full panel of roughly 83,000, 20% have a hit.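 Values shown are percent growth following 48 h exposure of cells in 96-well plates to a single concentration of compound; below 10 was considered active.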 Activity calls are given as the source filed them.

Legend:
Assay in all cases: NCI-60 one-dose screen, 48 h (100 = growth as untreated, 0 = no growth, -100 = all killed)
Conditions in all cases: 10 µM unless noted
HCT-15 colon = system: HCT-15 colon
HT29 colon = system: HT29 colon
SNB-75 CNS = system: SNB-75 CNS
SNB-19 CNS = system: SNB-19 CNS
U251 CNS = system: U251 CNS
PC-3 prostate = system: PC-3 prostate
SK-MEL-5 melanoma = system: SK-MEL-5 melanoma
UACC-62 melanoma = system: UACC-62 melanoma
LOX IMVI melanoma = system: LOX IMVI melanoma
SK-MEL-28 melanoma = system: SK-MEL-28 melanoma

Measured: growth

C[C@H](c1nc2ccc(C#N)cc2[nH]1)[C@H]1CC[C@H]2[C@@H]3CCC4=CC(=O)CC[C@]4(C)[C@H]3CC[C@]12C
inactive: HCT-15 colon 44.7% | HT29 colon 32.9% | SNB-75 CNS 75.7% | SNB-19 CNS 71.6% | U251 CNS 65.3% | PC-3 prostate 28.5% | SK-MEL-5 melanoma 50.4% | UACC-62 melanoma 56.6% | LOX IMVI melanoma 71.7% | SK-MEL-28 melanoma 89.4%

CCOC(=O)C/C(=N\Nc1cc(=O)[nH]c2ccc(OC)cc12)C(=O)OCC
inactive: HCT-15 colon 99.7% | HT29 colon 110% | SNB-75 CNS 94.6% | SNB-19 CNS 100% | U251 CNS 106% | PC-3 prostate 89% | SK-MEL-5 melanoma 99.7% | UACC-62 melanoma 90.4% | LOX IMVI melanoma 96.6% | SK-MEL-28 melanoma 99.6%

CCC(C)(C)c1ccc(Nc2ccc(Nc3ccc(C(C)(C)CC)cc3)cc2)cc1
inactive: HCT-15 colon 91.2% | HT29 colon 67% | SNB-75 CNS 93% | SNB-19 CNS 95.9% | U251 CNS 90.7% | PC-3 prostate 65.8% | SK-MEL-5 melanoma 99.2% | UACC-62 melanoma 83.2% | LOX IMVI melanoma 89.9% | SK-MEL-28 melanoma 105%

CSc1nc(-c2ccco2)c(C#N)c(=O)n1C
inactive: HCT-15 colon 98.1% | HT29 colon 113% | SNB-75 CNS 89.3% | SNB-19 CNS 93.7% | U251 CNS 103% | PC-3 prostate 94.4% | SK-MEL-5 melanoma 101% | UACC-62 melanoma 99.5% | LOX IMVI melanoma 97.2% | SK-MEL-28 melanoma 109%

COc1cc(/C=N/NC(=O)c2ccc(-n3cc(-c4ccccc4)nn3)cc2)cc(OC)c1OC
inactive: HCT-15 colon 76.2% | HT29 colon 47.8% | SNB-75 CNS 71.6% | SNB-19 CNS 58.9% | U251 CNS 48.4% | PC-3 prostate 47.5% | SK-MEL-5 melanoma 57.2% | LOX IMVI melanoma 36.3% | SK-MEL-28 melanoma 53.3%
active: UACC-62 melanoma 9.86%

COc1ccc(N=C2NN=C(c3c[nH]c4ccccc34)CS2)cc1OC
inactive: HCT-15 colon 43.3% | HT29 colon 25.3% | SNB-75 CNS 42.2% | SNB-19 CNS 51.8% | U251 CNS 44.8% | SK-MEL-5 melanoma 51.9% | UACC-62 melanoma 35.6% | LOX IMVI melanoma 45.1% | SK-MEL-28 melanoma 63.7%
active: PC-3 prostate -41.3%

CCN(CCNc1ccc(C)c2sc3cc(Cl)ccc3c(=O)c12)CC(C)(C)O
active: UACC-62 melanoma -60.1% | SK-MEL-28 melanoma -33%
inactive: HCT-15 colon 17.5% | HT29 colon 21.7% | SNB-75 CNS 68.5% | SNB-19 CNS 71% | U251 CNS 46.3% | PC-3 prostate 81.2% | SK-MEL-5 melanoma 63.4% | LOX IMVI melanoma 41.8%

COc1ccc(/C=C(\C(=O)NCc2cccnc2)S(=O)(=O)c2ccccc2)cc1OC
inactive: HCT-15 colon 28.3% | SNB-75 CNS 54.2% | SNB-19 CNS 38.4% | U251 CNS 32.2% | PC-3 prostate 36.5% | SK-MEL-5 melanoma 64.6% | UACC-62 melanoma 34.9% | SK-MEL-28 melanoma 34.6%
active: HT29 colon 9.86% | LOX IMVI melanoma 4.04%

O=C(C[C@]1(O)C(=O)Nc2ccc(Br)cc21)c1ccco1
inactive: HCT-15 colon 105% | HT29 colon 101% | SNB-75 CNS 96.1% | SNB-19 CNS 95.6% | U251 CNS 100% | PC-3 prostate 92.6% | SK-MEL-5 melanoma 93.3% | UACC-62 melanoma 90.7% | LOX IMVI melanoma 89.9% | SK-MEL-28 melanoma 117%

CN(C)c1ccc(/C=C2\C=C(c3nc4ccccc4s3)OC2=O)cc1
inactive: HCT-15 colon 102% | HT29 colon 98.2% | SNB-75 CNS 87.2% | SNB-19 CNS 95.3% | U251 CNS 98.4% | PC-3 prostate 78.5% | SK-MEL-5 melanoma 96.4% | UACC-62 melanoma 75.4% | LOX IMVI melanoma 91% | SK-MEL-28 melanoma 106%

Cc1oc(-c2ccc(Cl)cc2)nc1C1=NN(C(=O)c2ccncc2)C(c2ccccc2)C1 (stereo not given)
inactive: HCT-15 colon 91.3% | HT29 colon 96.6% | SNB-75 CNS 92.8% | SNB-19 CNS 80.3% | U251 CNS 92.8% | PC-3 prostate 83.7% | SK-MEL-5 melanoma 97.3% | UACC-62 melanoma 72.9% | LOX IMVI melanoma 92.7% | SK-MEL-28 melanoma 89.7%

CN(C)Cc1ccc(NC(=O)c2cncc(C#Cc3cnc(N)c4ncccc34)c2)cc1C(F)(F)F
active: HCT-15 colon -50.6% | HT29 colon -50.1% | SNB-19 CNS -8.43% | U251 CNS -57.5% | LOX IMVI melanoma -79.9% | SK-MEL-28 melanoma -83.1%
inactive: SNB-75 CNS 82.2% | PC-3 prostate 92.2% | SK-MEL-5 melanoma 24.8% | UACC-62 melanoma 45.1%

O=C(Nc1cccnc1Nc1ccc(Cl)cc1)c1cn(Cc2cccc(Oc3ccccc3)c2)nn1
inactive: HCT-15 colon 25.6% | HT29 colon 27.2% | SNB-75 CNS 42.1% | SNB-19 CNS 50.1% | U251 CNS 39.4% | PC-3 prostate 35% | SK-MEL-5 melanoma 12.6% | UACC-62 melanoma 30.6% | LOX IMVI melanoma 31.1% | SK-MEL-28 melanoma 61.7%

CCOC(=O)c1c(NC(=O)c2ccccc2)sc2c3c(ccc12)OCN(C)C3
active: HCT-15 colon -48.4% | HT29 colon -20.3% | SNB-19 CNS 8.15% | U251 CNS -13% | SK-MEL-5 melanoma -40.3% | UACC-62 melanoma -71.2% | LOX IMVI melanoma -90.8% | SK-MEL-28 melanoma -92.2%
inactive: SNB-75 CNS 79.3% | PC-3 prostate 21.7%

CCOC(=O)C1=C(c2ccccc2)N=C2N(c3ccccc3)N=C(C(C)=O)N2C1c1ccc(F)cc1 (stereo not given)
inactive: HCT-15 colon 90.8% | HT29 colon 109% | SNB-75 CNS 89.4% | SNB-19 CNS 95.4% | U251 CNS 103% | PC-3 prostate 89.4% | SK-MEL-5 melanoma 97.6% | UACC-62 melanoma 89.5% | LOX IMVI melanoma 102% | SK-MEL-28 melanoma 105%

Cc1ccc(C(=O)c2ccc(CC(=O)N/N=C/c3cccc(O)c3O)n2C)cc1
inactive: HCT-15 colon 15.7% | HT29 colon 86.7% | SNB-75 CNS 25.4% | SNB-19 CNS 46% | U251 CNS 26% | PC-3 prostate 59.2% | SK-MEL-5 melanoma 34.6% | UACC-62 melanoma 39.1% | LOX IMVI melanoma 17.3% | SK-MEL-28 melanoma 80%

CCN1CCN(CCNc2nccc(-c3c(-c4ccc(F)c(O)c4)nc4occn34)n2)S1(=O)=O
active: SK-MEL-5 melanoma -22.7% | UACC-62 melanoma -44.9%
inactive: HCT-15 colon 17.8% | HT29 colon 20.1% | SNB-75 CNS 83.5% | SNB-19 CNS 73.7% | U251 CNS 45.7% | PC-3 prostate 13.7% | LOX IMVI melanoma 15.6% | SK-MEL-28 melanoma 42.2%

CCOC(=O)CNC1=C(Cl)C(=O)N(Cc2ccc(Cl)cc2)C1=O
inactive: HCT-15 colon 110% | HT29 colon 105% | SNB-75 CNS 97.9% | SNB-19 CNS 98.6% | U251 CNS 100% | PC-3 prostate 97.7% | SK-MEL-5 melanoma 102% | UACC-62 melanoma 104% | LOX IMVI melanoma 95.9% | SK-MEL-28 melanoma 106%

OC1(c2ccccc2)c2ccccc2N(c2ccccc2)c2ccc(Cl)cc21 (stereo not given)
active: HCT-15 colon -44.2% | HT29 colon -77.5% | SNB-75 CNS -57.6% | SNB-19 CNS -91.6% | U251 CNS -87.9% | PC-3 prostate -75.1% | SK-MEL-5 melanoma -97.6% | UACC-62 melanoma -92% | LOX IMVI melanoma -93.6% | SK-MEL-28 melanoma -97.1%

Cc1sc2nc(NCCN)[nH]c(=O)c2c1C
inactive: HCT-15 colon 92.8% | HT29 colon 95.1% | SNB-75 CNS 67.4% | SNB-19 CNS 87.5% | U251 CNS 95.9% | PC-3 prostate 93.3% | SK-MEL-5 melanoma 96% | UACC-62 melanoma 95.4% | LOX IMVI melanoma 91.3% | SK-MEL-28 melanoma 98.4%

COCCn1cc(-c2csc(-c3c[nH]c4ccccc34)n2)c2cccnc21
active: SK-MEL-5 melanoma 8.9%
inactive: HCT-15 colon 25.8% | HT29 colon 11.6% | SNB-75 CNS 20.5% | SNB-19 CNS 65.5% | U251 CNS 35.5% | PC-3 prostate 29.6% | UACC-62 melanoma 54.8% | LOX IMVI melanoma 34.1% | SK-MEL-28 melanoma 64.4%

O=[N+]([O-])c1c(O)c(Cl)cc(Cl)c1Cl
inactive: HCT-15 colon 99.8% | HT29 colon 101% | SNB-75 CNS 98.8% | SNB-19 CNS 101% | U251 CNS 97.9% | PC-3 prostate 88% | SK-MEL-5 melanoma 98.3% | UACC-62 melanoma 100% | LOX IMVI melanoma 94.2% | SK-MEL-28 melanoma 109%

O=c1oc2c(cc1-c1ccccc1)c[n+]([O-])c1ccccc21
inactive: HCT-15 colon 103% | HT29 colon 103% | SNB-75 CNS 93% | SNB-19 CNS 97.9% | U251 CNS 97.9% | PC-3 prostate 97% | SK-MEL-5 melanoma 98.1% | UACC-62 melanoma 97.4% | LOX IMVI melanoma 101% | SK-MEL-28 melanoma 109%

Cc1ccccc1N1CCN(C(=S)c2ccccc2)CC1
inactive: HCT-15 colon 98.8% | HT29 colon 96.2% | SNB-75 CNS 84.7% | SNB-19 CNS 98.8% | U251 CNS 93.4% | PC-3 prostate 101% | SK-MEL-5 melanoma 96.8% | UACC-62 melanoma 82.9% | LOX IMVI melanoma 92.3% | SK-MEL-28 melanoma 109%

Cc1c(O)cc(-c2cnc(N/N=C/c3ccccc3)s2)c(O)c1C
inactive: HCT-15 colon 79.1% | HT29 colon 104% | SNB-75 CNS 98% | SNB-19 CNS 105% | U251 CNS 97.9% | PC-3 prostate 69.7% | SK-MEL-5 melanoma 85.8% | UACC-62 melanoma 81.9% | LOX IMVI melanoma 79.9% | SK-MEL-28 melanoma 92.2%

COc1ccc(C(O)c2cc3c(N)c(C(=O)Nc4cccc5ccccc45)sc3nc2C)cc1 (stereo not given)
active: HCT-15 colon 6.45% | HT29 colon 6.41% | SK-MEL-5 melanoma -47.4%
inactive: SNB-75 CNS 32.5% | SNB-19 CNS 25% | U251 CNS 20.1% | PC-3 prostate 14.1% | UACC-62 melanoma 18.6% | LOX IMVI melanoma 19.1% | SK-MEL-28 melanoma 57.6%
